In the library only some 1.3% were active in any assay of this set; here they are far more common.
SARS PLpro yeast: qHTS of Yeast-based Assay for SARS-CoV PLP | S. cerevisiae expressing SARS-CoV PLpro, growth rescue | Potency, µM (doses to about 32.9 µM), for the others: at the top dose activity, positive = growth rescue, hits mostly activators | actives 0.19% (n = 330,000); calls by dose curve; note: 0% is about no effect; nearly all actives have a fitted effect of over 55% in size
VACV mCherry inh: qHTS for Stage-Specific Inhibitors of Vaccinia Orthopoxvirus: mCherry Reporter Primary qHTS | Vaccinia virus mCherry reporter infection, fluorescence | Potency, µM (top dose mostly 36.5 µM), without a hit: top-dose activity change, negative = inhibition, usual class: inhibitors | actives 0.63% (n = 310,000) | AID 720579, 2013; calls by dose curve; tested in A549 cells; note: % is set by controls: 0 for no effect and ±100 for the full control effect; nearly all actives have a fitted effect of over 35% in size
VACV Venus inh: qHTS for Stage-Specific Inhibitors of Vaccinia Orthopoxvirus: Venus Reporter Primary qHTS; Vaccinia virus Venus reporter expression, fluorescence; Potency, µM (top dose mostly 36.5 µM), without a hit: top-dose activity change, negative = inhibition, hits mostly inhibitors; actives 0.46% (n = 330,000); calls by dose curve; tested in A549 cells; note: % is set by controls: 0 for no effect and ±100 for the full control effect; nearly all actives have a fitted effect of over 30% in size
AmpC detergent: qHTS Inhibitors of AmpC Beta-Lactamase (assay with detergent); AmpC hydrolysis of nitrocefin, absorbance 480 nm, 0.01% Triton; actives 0.041% (n = 370,000); P00811; Potency, µM (highest dose often 114 µM), for the others: top-dose activity change, negative = inhibition, most hits filed as inhibitors; AID 485294, 2010;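 note: 0% = no-compound wells and -100% = no-enzyme wells; nearly all actives have a fitted effect of over 25% in size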
Target sequence (P00811 whole entry, looked up): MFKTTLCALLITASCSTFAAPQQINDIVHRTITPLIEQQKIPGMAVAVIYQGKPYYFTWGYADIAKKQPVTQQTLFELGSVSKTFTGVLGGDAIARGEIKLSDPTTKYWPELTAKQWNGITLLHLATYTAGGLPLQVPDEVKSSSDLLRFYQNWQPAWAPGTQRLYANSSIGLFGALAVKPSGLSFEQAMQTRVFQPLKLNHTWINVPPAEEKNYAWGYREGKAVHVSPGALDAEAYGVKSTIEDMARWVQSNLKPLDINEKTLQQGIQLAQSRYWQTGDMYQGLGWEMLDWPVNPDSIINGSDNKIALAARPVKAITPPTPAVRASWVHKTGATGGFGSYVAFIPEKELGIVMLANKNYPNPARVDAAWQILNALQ
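AmpC (5.3 nM in the dispensed reagent) in 20 mM phosphate pH 7.0 with 0.01% (detergent screen) or 0.0001% Triton X-100 was preincubated with compounds for 15 min at room temperature. Nitrocefin was then added from an 800 uM solution, and hydrolysis was followed at 480 nm.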
AmpC inh no detg: qHTS Inhibitors of AmpC Beta-Lactamase (assay without detergent); P00811; AmpC nitrocefin hydrolysis, absorbance 480 nm, 0.0001% Triton; Potency, µM (doses to about 57.1 µM), for inactives: at the highest dose activity change, negative = inhibition, usual class: inhibitors; actives 0.52% (n = 330,000); AID 485341, 2010;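 note: plate controls were no compound for no effect and no enzyme for full effect; nearly all actives have a fitted effect of over 20% in size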
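20 mM phosphate pH 7.0 + 0.01% (detergent screen) or 0.0001% Triton X-100; 5.3 nM AmpC reagent; cpd preinc 15 min RT; nitrocefin (800 uM stock) to start; A480 q20 s × 4 min; Activity was normalised to no-enzyme and no-compound control wells.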
The depositor's hits bear a star; i = inactive; ? = inconclusive; . = no result given; ! = not confirmed by another sample; [ ] = another dose, or the depositor's remark. Unless noted, calls come from the whole dose curve; as a rule, active = well fitted curve in the direction sought with a large enough effect; inconclusive = small, poorly fitted or top-dose-only effect, or another doubt; inactive = no such curve, though single readings can be large; an effect the other way counts as inactive or inconclusive. Potency is the fitted concentration of half-maximal effect.

SMILES	SARS PLpro yeast	VACV mCherry inh	VACV Venus inh	AmpC detergent	AmpC inh no detg
CCCCN=C1NN=C(c2cccc([N+](=O)[O-])c2)CS1	0.0%	-28.7%	-5.8%	-12.0%	-31.8%[11.4 µM]
CCN(CC)C(=O)Cn1ncc2c([nH]c3ccccc32)c1=O	.	-4.3%	-3.0%	14.2%	.
Cn1c(CCNC(=O)C2CC23CCN(C(=O)C2=CCCC2)CC3)nc2ccccc21 (configuration not stated)	.	-4.6%	-0.1%	.	.
Cn1c(SSc2ccc(-c3cccnc3)n2C)ccc1-c1cccnc1	.	12.6µM*	?	.	.
COc1cccc(-c2cc(C(=O)Nc3cnn(Cc4ccc(Cl)cc4Cl)c3)no2)c1	.	?	11.2µM*	14.2%	.
COc1ccccc1Nc1nn2c(=O)c3ccc(C(=O)NCc4ccc(F)cc4)cc3nc2s1	.	12.6µM*	?	-5.7%	.
COc1cc2c(NC3CCN(C)CC3)nc(N3CCCCC3)nc2cc1OCCCN(C)C	.	?	10µM*	.	.
CCOC(=O)/C(=C\c1ccc(OC(F)F)cc1)C1=Nn2c(nnc2-c2ccc(Cl)cc2)SC1	-20.7%	?	12.6µM*	7.4%	4.9%
Cc1ccc(CSC(Nc2ccc(F)cc2)=C(C#N)C#N)cc1	-1.7%	-13.1%	?	1.2%	-43.0%
O=C1C(SCCO)=C(SCCO)C(=O)c2ccccc21	.	10µM*!	?	?	-26.1%
O=C(Nc1cccc(S(=O)(=O)N2CCCCC2)c1)c1ccc(S(=O)(=O)C(F)F)cc1	0.2%	-22.0%	-27.6%	-14.0%	22.4µM*
Clc1ccc(-c2nnc(Sc3nc4ccccc4o3)c3ccccc23)cc1	1.1%	14.1µM*	?	-8.9%	-4.4%
O=C(NNc1nc(-c2ccccc2)cs1)c1cccs1	9.2%	-29.7%	-16.4%	-1.8%	8.91µM*
COC(=O)c1cc(=O)n(-c2ccccc2)c(=Nc2ccccc2)s1	-37.3%	?	5.01µM*	?	-9.2%
CC(C)c1ccc(NC(=O)CSC2=Nc3ccccc3C3=NC(CC(=O)NCc4cccs4)C(=O)N23)cc1 (configuration not stated)	.	-17.0%	-10.1%	-5.2%	.
O=C(COC(=O)CNC(=O)c1ccccc1)Nc1ccc(S(=O)(=O)N2CCOCC2)cc1	0.2%	-24.5%	-11.0%	?	-4.1%
COc1c(Cl)cc(Cl)cc1/C=C/C(=O)c1ccc(NC(=O)c2cccs2)cc1	0.6%	11.2µM*	10µM*	?	?
CC(C)N(C(=O)[C@H]1C[C@H](CC(=O)NCC23CC4CC(CC(C4)C2)C3)C(=O)N2CCc3c([nH]c4ccc(Cl)cc34)[C@]12C)C(C)C	-43.3%	?	12.6µM*	.	56.5%
COc1ccccc1NC(=O)Cn1ncc2c1-c1ccccc1OC2	4.3%	26.2%	-2.7%	-13.8%	6.31µM*
CCc1cccc(C)c1NC(=O)CCS(=O)(=O)c1cc(Br)cc2c1N(C(=O)C1CC1)CC2	.	-19.4%	-15.4%	5.4%	.
O=C(Oc1nsnc1N1CCCCC1)N1CCOCC1	4.9%	14.1µM*	?	-4.2%	-11.6%
O=C(Nc1ccc(N2CCCCCC2)cc1)c1cccc(S(=O)(=O)N2CCOCC2)c1	4.8%	-21.7%	-23.8%	-19.2%	45.2%
COc1cc2c(NC3CCN(C(C)C)CC3)nc(N3CCCN(C)CC3)nc2cc1OCCOCCN(C)C	.	1.58µM*	1.78µM*	.	.
COc1cccc2c(=O)n(CC(=O)Nc3ccccc3)ccc12	2.2%	i	-18.3%	-10.9%	50.1µM*
Oc1ccc(Nc2nc(-c3ccccc3)nc3ccccc23)cc1	-7.8%	?	?	-5.8%	17.8µM*
SMILES	SARS PLpro yeast	VACV mCherry inh	VACV Venus inh	AmpC detergent	AmpC inh no detg
O=S(=O)(Nc1ccc(-c2ccc3nncn3n2)cc1)c1cc(F)ccc1F	-0.3%	?	-10.6%	-14.9%	77.5%
CC(C)CC(NC(=O)C(Cc1ccc(OCc2ccccc2)cc1)NC(=O)OC(C)(C)C)C(N)=O (configuration not stated)	4.6%	-6.4%	2.5%	3.0%	7.08µM*
CCc1nc2c(OCC(=O)c3ccc(Cl)cc3Cl)cccn2c1N(C)C(=O)c1cccs1	.	-5.6%	-26.4%	.	.
CC1CCN(S(=O)(=O)c2ccc(NC(=O)CSc3nnnn3C)cc2)CC1	2.0%	.	.	-4.6%	0.159µM*
Cc1cccc2cccnc12	0.6%	-13.7%	-7.9%	-5.1%	-6.2%
O=C(Nc1ccc(NC(=O)c2cccs2)cc1)c1ccc(Cl)cc1	.	-3.2%	-3.9%	14.7%	.
COC(=O)c1ccc(NC(=O)COC(=O)c2nc3nccc(C)n3n2)cc1	-1.3%	4.5%	4.5%	2.9%	-23.9%
Cc1nc(Nc2ccc(O)cc2)c2c3c(sc2n1)CCCC3	-0.5%	11.2µM*	?	-13.9%	-2.4%
CN(CCc1ccccc1)C(=O)c1ccc(NC(=O)Cc2ccc(NC(=O)C3CCCN(C(=O)C4CCC4)C3)cc2)cc1 (configuration not stated)	.	10µM*	?	.	.
O=c1[nH]c(CN2CCN(S(=O)(=O)/C=C/c3ccccc3)CC2)nc2cc(Cl)ccc12	0.4%	?	11.2µM*	0.9%	2.6%
CC(CC(=O)Nc1ccc2c(c1)c(=O)n(C)n2-c1ccccc1F)c1ccccc1 (configuration not stated)	.	4.1%	-17.3%	.	.
NC(=S)N/N=C/c1c[nH]c2ccc(OCc3ccccc3)cc12	8.5%	.	.	4.2%	-43.1%
CN1CCN(S(=O)(=O)c2ccc(NC(=O)c3cccs3)cc2)CC1	.	.	-7.5%	-4.5%	.
CC(NS(C)(=O)=O)C(c1cccs1)N1CCN(C)CC1 (configuration not stated)	2.6%	.	.	-1.4%	-8.2%
O=[N+]([O-])c1nn(-c2ccc3c(c2)OCCO3)n(O)c1=NC1CCCCC1	3.0%	-18.2%	-21.6%	-4.0%	-39.1%
CSc1ccc(/C=C/C(=O)c2ccc(O)cc2)cc1	-47.9%	11.2µM*	?	-5.2%	-27.3%
COc1ccccc1Nc1nn2c(=O)c3ccc(C(=O)NCc4cccnc4)cc3nc2s1	5.3%	.	.	0.1%	0.3%
CC1Cc2ccccc2N1S(=O)(=O)c1cccc(C(=O)N2CCN(c3ncccn3)CC2)c1 (configuration not stated)	-0.9%	1.58µM*	17.9%	2.8%	143.5%
CC(=O)c1ccc(S(=O)(=O)N2CCn3cccc3C2c2ccc(C)cc2)cc1 (configuration not stated)	.	-8.9%	-3.7%	-5.9%	.
COCCN1CC(O)=C(c2nc3ccccc3c(=O)[nH]2)C1=N	11.0%	.	-15.7%	?	-4.7%
